The list is not random: actives were taken first. Their share in the collection is about 0.81%.
TRPML1 inh – human mucolipin-1 channel inhibition. TRPML1-inducible cells, Ca2+ dye fluorescence, FDSS; stronger effect = lower value; inhibition of EC80 agonist-evoked calcium signal. activity change, negative = inhibition, % (concentration not given with the values). actives 0.02% (n = 390,000). AID 624415; in the data active = activity change below about -50%; inconclusive = between about -30% and that limit;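 also: stimulus is agonist 54-4 at its EC80 concentration; % is scaled to controls: 0 for no effect and ±100 for the full control effect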
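Tet-induced TRPML1-DL cells loaded with Ca8 no-wash calcium dye were read kinetically on FDSS. Compound addition was followed by EC80 agonist 54-4 (4 uM final); inhibition was read over 110 s.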
TRHR agonist-1 – agonists of human TRH receptor | P34981 | TRHR cells, calcium flux fluo-8, FDSS agonist mode | activation, % at 2 µM | actives 0.18% (n = 360,000); in the data active = activation above about 30%; also: 0% is about no effect
Target sequence (P34981 whole entry, looked up): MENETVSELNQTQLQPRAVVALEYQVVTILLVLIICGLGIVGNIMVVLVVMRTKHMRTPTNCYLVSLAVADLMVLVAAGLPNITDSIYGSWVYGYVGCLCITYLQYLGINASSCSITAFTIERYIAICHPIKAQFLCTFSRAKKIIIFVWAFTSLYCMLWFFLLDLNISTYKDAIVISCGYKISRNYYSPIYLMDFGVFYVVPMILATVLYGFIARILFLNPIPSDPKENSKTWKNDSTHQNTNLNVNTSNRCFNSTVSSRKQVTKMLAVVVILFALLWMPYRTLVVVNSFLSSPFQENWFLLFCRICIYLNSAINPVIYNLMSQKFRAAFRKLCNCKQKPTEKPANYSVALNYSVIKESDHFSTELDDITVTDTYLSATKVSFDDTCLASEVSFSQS
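Fluo-8-loaded TRHR cells; 10 s baseline, compound added, kinetic Ca2+ fluorescence read 1/s, agonist mode.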
TRHR enhancer-1 – TRH receptor (human) allosteric enhancement; P34981; TRHR cells, fluo-8 calcium fluorescence, EC20 TRH enhancement; enhancement, % at 2 µM; actives 0.66% (n = 360,000); AID 493056; in the data active = enhancement above about 30%; also: 0% is about no effect
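TRHR-expressing cells loaded with fluo-8 calcium dye were read kinetically (ex 480/em 530) during compound addition, then stimulated with an EC20 of TRH (10 nM final). Enhancement of the Gq-mediated intracellular calcium response was scored.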
TRPML1 ag – activates the human TRPML1 channel; actives 0.12% (n = 410,000); Q9GZU1; activation, % (test concentration not listed); TRPML1-expressing cells, Ca2+ dye fluorescence, FDSS; AID 624414; in the data active = activation above about 50%; inconclusive = mostly about 30% to 49%; also: 0% is about no effect
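Agonist activity was taken from a 110 s kinetic Ca2+ dye read on the FDSS after pinning compounds onto TRPML1-DL cells. The cells were seeded at 1,500/well with Tet inducer, incubated about 16 h, then dye-loaded at room temperature.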
TRHR enhancer-2 – human TRH receptor allosteric enhancement confirmation | activity change, negative = inhibition, % at 46.1 µM | AID 493076 | shares compounds with TRHR enhancer-1 | TRH receptor cell assay, enhancer confirmation qHTS | 970 tested, under 10 active;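 also: compound effect scored on response to added TRH at EC20 of 10 nM; 0% is about no effect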
TRHR agonist-2 – confirmation of human TRH receptor agonists. Potency, µM (doses to about 46.1 µM), for inactives: top-dose activation, actives largely listed as activators. shares compounds with TRHR enhancer-1. AID 493078. actives 8% (n = 970). TRHR-expressing cells, agonist activation read-out; also: potency is read from the fitted curve at half-maximal effect; 0% is about no effect; nearly all actives have a fitted effect of over 75% in size
Active calls of the source: *; ? = inconclusive; . = no result given. Unless noted, calls follow the shape of the dose curve; as a rule, active = well fitted curve in the direction sought with a large enough effect; inconclusive = small, poorly fitted or top-dose-only effect, or another doubt; inactive = no such curve, though single readings can be large; an effect the other way counts as inactive or inconclusive.

SMILES	TRPML1 inh	TRHR agonist-1	TRHR enhancer-1	TRPML1 ag	TRHR enhancer-2	TRHR agonist-2
Oc1ccccc1Cn1c(-c2ccccc2O)nc2ccccc21	-12	2	3	1	.	.
CCc1ccc(NC(=O)N(Cc2cccnc2)Cc2ccco2)cc1	-27	-1	43*	3	?	16µM*
Cc1cc(O)c(C2(C(F)(F)F)NCCNC2=O)cc1C (stereo not given)	8	2	43*	-1	-3	0%
CC1=CC(C)(C)N(C(=O)CN2C(=O)CCC2=O)c2ccc(C)cc21	4	-1	2	0	.	.
O=C(Nc1ccncc1)c1cnn2c1NC(=C1CC1)C=C2C(F)F	.	.	.	-1	.	.
Cc1ccc2cc3c(NC(=O)C4CCCO4)nn(CC(C)C)c3nc2c1 (stereo not given)	5	0	47*	2	?	1%
O=C(NCc1cccs1)Nc1cc(Cl)ccc1Cl	10	-4	41*	0	-5	3%
O=C(CCCCCl)Nc1c2c(nc3ccccc13)CCC2	8	0	-4	0	.	.
CCCCOc1ccc(C(=O)NCC(=O)NCCOc2ccccc2OC)cc1	18	0	74*	3	11	5%
O=C(Nc1ccc(F)c(F)c1)c1cnn2c1NC(=C1CC1)C=C2C(F)F	.	.	.	0	.	.
O=C(NCCCN1CCCCC1)C1CCC(CNS(=O)(=O)c2cccc3nsnc23)CC1 (stereo not given)	11	1	48*	0	0	-1%
CC(=O)Nc1sc(/C(C#N)=C/c2ccc(Cl)c(Cl)c2)nc1-c1ccc(C)cc1	?	68*	-1	75*	-10	7.3µM*
Oc1cc(O)c(/C=C/c2ccnc3ccccc23)c(O)c1	.	.	.	0	.	.
O=S(=O)(Nc1cccc2cccnc12)c1ccccc1	12	0	-5	8	.	.
Oc1oc(-c2cccc3ccccc23)nc1/C=N/c1nccs1	-9	34*	12	18	-6	?
CCCN1CNc2c(c(=O)[nH]c(=S)n2CCc2cc(C)ccc2C)C1	.	.	.	0	.	.
Cc1cc(=O)[nH]c(SCC(=O)N2CCc3ccccc3C2)n1	3	28	-1	0	?	-1%
Cc1cccn2c(=O)c(C=Nc3ccccc3)c(NCCO)nc12	9	0	44*	0	-15	0%
CCCCOc1ccc(C(=O)NCC(=O)N2CC(C)CC(C)C2)cc1 (stereo not given)	6	40*	-3	0	-7	5%
Cc1ccccc1NC(=O)N1CCC(C(=O)c2ccc(F)cc2)CC1	2	0	1	0	.	.
CCN(CC)CCCNC(=S)N1CCN(c2nc(-c3ccccc3)cs2)CC1	?	2	42*	0	-9	?
CCN(CC)N=Nc1ccc(S(N)(=O)=O)cc1	14	0	58*	-1	3	3%
COc1ccc(NC(=O)c2ccc3c(=O)n4c(nc3c2)CCCCC4)cc1	14	0	76*	-1	-4	-1%
COc1cc(OC)c(OC)cc1/C=C/c1nc2ccccc2o1	.	.	.	-1	.	.
O=C(c1ccc2c(c1)OCCO2)N1CCN(c2nc(-c3cccs3)nc3ccccc23)CC1	.	.	.	0	.	.
SMILES	TRPML1 inh	TRHR agonist-1	TRHR enhancer-1	TRPML1 ag	TRHR enhancer-2	TRHR agonist-2
CN(C)c1ccc(C=C2c3ccccc3-c3ccccc32)cc1	.	.	.	0	.	.
CCCn1c2ccccc2c2nnc(SC(CC)C(=O)Nc3sc4c(c3C#N)CCCC4)nc21 (stereo not given)	-4	25	8	-1	4	-1%
O=C(NCc1ccc(F)cc1)c1cccc2c1C(=O)c1ccc(N3CCC(Cc4ccccc4)CC3)cc1S2(=O)=O	6	.	.	4	.	.
CN(N=O)c1ccc2c(c1)Cc1ccccc1-2	.	.	.	-1	.	.
Nc1nc(SCC(=O)N2CCOCC2)[nH]c(=O)c1-c1ccccc1	3	1	65*	-1	7	0%
Cc1nc(S(=O)(=O)N2CCN(C3c4ccccc4-c4ccccc43)CC2)cn1C	7	1	43*	1	8	5%

From PubChem
